“And” between values parts separate entries of the source, which are not always exact repeats. Equal entries are not always repeated. Inconclusive results are not listed. A structure can be active in one record and inactive in another. The source made the active and inactive calls. Unless noted, calls follow the shape of the dose curve; as a rule, active = well fitted curve in the direction sought with a large enough effect in the repeat runs; inconclusive = weak or mixed curves; inactive = no such curve, though single readings can be large; an effect the other way counts as inactive or inconclusive.
Legend:
[1] = qHTS assay to identify small molecule agonists of the vitamin D receptor (VDR) signaling pathway - cell viability counter screen (AID 743224); also: nearly all actives have a fitted effect of over 50% in size; also: potency is read from the fitted curve at half-maximal effect
Procedure, shortened: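 Viability is measured in the same wells as the VDR-bla reporter assay: after 16 h compound treatment and 2 h substrate loading, CellTiter-Glo is added and luminescence read 30 min later.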

[2] = qHTS assay to identify small molecule antagonists of the vitamin D receptor (VDR) signaling pathway - cell viability counter screen (AID 743225); also: nearly all actives have a fitted effect of over 50% in size; also: potency is read from the fitted curve at half-maximal effect
Procedure, shortened: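 Cells (VDR-UAS-bla HEK 293T) are plated, rested 4 h at 37C, dosed with compound and 3 nM final 1-alpha,25-dihydroxy vitamin D3, and incubated 16 h. Viability is taken from CellTiter-Glo luminescence in the reporter wells.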

[3] = qHTS assay to identify small molecule agonists of the NFkB signaling pathway - cell viability counter screen (AID 1159515; calls by dose curve; also: series mostly up to about 61 µM; nearly all actives have a fitted effect of over 55% in size)
Procedure, shortened: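 Multiplexed viability readout: after the 5 hr compound exposure and 1.5 hr FRET substrate step, CellTiter-Glo reagent went into the same NFkB-bla ME-180 wells; ATP luminescence was measured after 30 min at room temperature.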

[4] = qHTS assay to identify small molecule agonists of the endoplasmic reticulum stress response signaling pathway (AID 1159516; active = well fitted activation curve with a large enough effect in the signal ratio in the repeat runs, not every such curve was filed as active; the % refers to the signal ratio)
Procedure, shortened: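 Tox21 10K library screened in quantitative HTS format on ESRE-bla HeLa cells, a beta-lactamase reporter under ER stress response element control; 5 hr treatment, FRET read.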

[5] = qHTS assay to identify small molecule agonists of the endoplasmic reticulum stress response signaling pathway - cell viability counter screen (AID 1159517; calls by dose curve; also: series mostly up to about 61 µM; nearly all actives have a fitted effect of over 50% in size)
Procedure, shortened: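 Cells, HeLa ESRE-bla; density, 1,500/well; dosing, 5 hr at 37 C, 5% CO2; readout, CellTiter-Glo luminescence after 30 min RT.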

[6] = qHTS assay to identify small molecule antagonists of the retinoid-related orphan receptor gamma (ROR-gamma) signaling pathway - cell viability counter screen (AID 1159520); also: nearly all actives have a fitted effect of over 50% in size; also: potency is read from the fitted curve at half-maximal effect
Procedure, shortened: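 Cytotoxicity was read from cellular ATP (CellTiter-Glo luminescence) after 16 hr at 37 C with 1 uM doxycycline induction. The inducer was added 2 hr after compound transfer to Tet-on ROR gamma CHO cells.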

[7] = molecular target: Nuclear receptor ROR-gamma (Homo sapiens) (UniProt P51449); assay: qHTS assay to identify small molecule antagonists of the retinoid-related orphan receptor gamma (ROR-gamma) signaling pathway (AID 1159521; also: nearly all actives have a fitted effect of over 50% in size; also: potency is read from the fitted curve at half-maximal effect)
Procedure, shortened: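 RORγ antagonism is scored from reduced reporter luminescence in Tet-on CHO cells. Induction used 1 uM final doxycycline hyclate for 16 h at 37 C, following a 2 h compound exposure.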

[8] = qHTS assay to identify small molecule agonists of the AP-1 signaling pathway - cell viability counter screen (AID 1159525; calls by dose curve; also: nearly all actives have a fitted effect of over 55% in size; also: potency is read from the fitted curve at half-maximal effect)
Procedure, shortened: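 Luminescent ATP readout (Cell Titer Glo, 30 min RT), normalised to DMSO and tetra n-octyl ammonium bromide controls. Cells were ME-180 AP-1-bla in 0.5% dialyzed FBS Opti-MEM, with a 5 h, 37 °C compound exposure.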

[9] = qHTS assay to identify small molecule agonists of the AP-1 signaling pathway (AID 1159526; calls by dose curve)
[10] = molecular target: Retinoic acid receptor RXR-alpha (Homo sapiens) (UniProt P19793); assay: qHTS assay to identify small molecule agonists of the RXR signaling pathway (AID 1159527; calls by dose curve; also: nearly all actives have a fitted effect of over 35% in size; also: potency is read from the fitted curve at half-maximal effect)
Sequence of Retinoic acid receptor RXR-alpha (Homo sapiens) (P19793 whole entry, looked up): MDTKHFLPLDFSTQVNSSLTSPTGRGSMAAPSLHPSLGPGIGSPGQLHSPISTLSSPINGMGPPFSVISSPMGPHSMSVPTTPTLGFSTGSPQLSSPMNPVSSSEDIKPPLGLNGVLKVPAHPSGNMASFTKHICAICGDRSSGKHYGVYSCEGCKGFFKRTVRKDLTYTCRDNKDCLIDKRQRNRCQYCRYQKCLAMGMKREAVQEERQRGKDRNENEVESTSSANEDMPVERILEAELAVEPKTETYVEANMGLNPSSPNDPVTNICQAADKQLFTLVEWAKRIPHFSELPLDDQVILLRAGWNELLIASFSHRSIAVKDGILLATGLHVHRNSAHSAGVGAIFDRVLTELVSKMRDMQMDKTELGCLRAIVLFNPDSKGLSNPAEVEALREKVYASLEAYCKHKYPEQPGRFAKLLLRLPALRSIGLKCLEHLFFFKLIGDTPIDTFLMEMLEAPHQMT
Procedure, shortened: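 qHTS of the Tox21 10K library in GeneBLAzer RXR-alpha HEK 293T cells carrying a beta-lactamase reporter […]; 16 hr treatment, 9-cis retinoic acid as agonist control, FRET read-out.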

[11] = qHTS assay to identify small molecule agonists of the RXR signaling pathway - cell viability counter screen (AID 1159529)
Procedure, shortened: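 Cell viability is measured by CellTiter-Glo luminescence, 30 min at room temperature, in wells already read for beta-lactamase. Engineered HEK 293T cells (RXR-alpha-UAS-bla) are dosed 16 hr at 37 C. Tetraoctyl ammonium bromide serves as positive control.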

[12] = qHTS assay to identify small molecule antagonists of the retinoid acid receptor (RAR) signaling pathway - cell viability counter screen (AID 1159551); also: nearly all actives have a fitted effect of over 35% in size; also: potency is read from the fitted curve at half-maximal effect
Procedure, shortened: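 Cytotoxicity counter screen in C3RL4 cells: 6 h compound exposure with 1 uM retinol (final), viability from cellular ATP by luminescence.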

[13] = qHTS assay to identify small molecule antagonists of the retinoic acid receptor (RAR) signaling pathway (AID 1159552; also: nearly all actives have a fitted effect of over 50% in size; also: potency is read from the fitted curve at half-maximal effect)
Procedure, shortened: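 Quantitative HTS in C3RL4 RARE-luciferase reporter cells. Compounds were added with 1 uM (final) retinol; luminescence was read after 6 hr.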

[14] = qHTS assay to identify small molecule agonists of the retinoic acid receptor (RAR) signaling pathway (AID 1159553)
Procedure, shortened: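 Agonist activity was scored in C3RL4 cells bearing a retinoic acid response element luciferase construct. Cells were treated with compounds for 6 hr at 37 C, and luciferase signal was measured as luminescence.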

[15] = qHTS assay to identify small molecule antagonists of the estrogen related receptor signaling pathway with the pleiotropic PPARgamma coactivator (PGC) cell viability counter screen (AID 1224822;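 also: series mostly up to about 46 µM; viability read after 17.5 h compound exposure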)
Procedure, shortened: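 Seed PGC/ERR cells (2,000/well); incubate 6 h at 37 C/5% CO2; pin-transfer compounds in DMSO; incubate 17.5 h at 37 C; add CellTiter-Fluor; after 30 min read fluorescence.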

[16] = qHTS assay to identify small molecule antagonists of the estrogen related receptor (ERR) signaling pathway from Tox21 library - cell viability counter screen (AID 1224834); also: nearly all actives have a fitted effect of over 30% in size; also: potency is read from the fitted curve at half-maximal effect
Procedure, shortened: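 Cytotoxicity of test substances is gauged in the same ERR cells used for the antagonist screen, after 17.5 h of compound treatment at 37 C, by CellTiter-Fluor fluorescence measured after 30 min.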

[17] = qHTS assay to identify small molecule antagonists of the estrogen related receptor (ERR) signaling pathway (AID 1224819; also: nearly all actives have a fitted effect of over 50% in size; also: potency is read from the fitted curve at half-maximal effect)
Procedure, shortened: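 Compounds dissolved in DMSO were pin-transferred onto ERR cells that had been plated 6 h earlier, and cells were then incubated 18 h at 37 C; signal was luciferase luminescence via One-Glo.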

[18] = qHTS assay to identify small molecule agonists of the estrogen related receptor (ERR) signaling pathway (AID 1224820)
Procedure, shortened: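 Quantitative HTS of the LOPAC library used NTP ERR reporter cells treated 18 h at 37 C. Signal is luminescence after One-Glo addition and a 30 min room-temperature incubation.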

[19] = qHTS assay to identify small molecule agonists of the estrogen related receptor signaling pathway with the pleiotropic PPARgamma coactivator (PGC) (AID 1224823)
Procedure, shortened: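 Cell-based luciferase assay in the NTP-supplied PGC/ERR line, 2,000 cells/well; 18 h compound exposure at 37 C, luminescence after One-Glo.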

[20] = system: estrogen-related receptor alpha (ERRalpha) with PGC-1alpha coactivator, human; assay: qHTS assay to identify small molecule antagonists of the estrogen related receptor signaling pathway with the pleiotropic PPARgamma coactivator (PGC) (AID 1224821; calls by dose curve)
Procedure, shortened: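 Quantitative HTS for antagonism: PGC/ERR cells received compounds after 6 h attachment and were incubated 18 h at 37 C, with luminescence (One-Glo) as the endpoint.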

Measured: Potency

CC(N)=O
inactive: [1] | [2] | [3] | [4] | [5] | [6] | [7] | [8] | [9] | [10] | [11] | [12] | [13] | [14] | [15] | [16]

CCCNC(C)C(=O)Nc1ccccc1C (stereo not drawn)
inactive: [1] | [3] | [4] | [5] | [6] | [7] | [8] | [9] | [10] | [11] | [12] | [13] | [14] | [15] | [16]

OCC(CO)N[C@H]1C[C@](O)(CO)[C@@H](O)[C@H](O)[C@H]1O
inactive: [1] | [2] | [3] | [4] | [5] | [6] | [7] | [8] | [9] | [10] | [11] | [12] | [13]

COc1cc(C(=S)N2CCOCC2)ccc1O
inactive: [1] | [2] | [3] | [4] | [5] | [6] | [7] | [8] | [9] | [10] | [11] | [12] | [13]

O
inactive: [1] | [2] | [3] | [4] | [5] | [6] | [8] | [9] | [10] | [11] | [12] | [16]

COc1ccc(COC(C)=O)cc1
inactive: [1] | [2] | [3] | [4] | [5] | [6] | [7] | [9] | [10] | [11] | [12] | [13] | [14] | [16]

c1ccc2n[nH]nc2c1
inactive: [2] | [3] | [4] | [5] | [6] | [7] | [8] | [9] | [10] | [12] | [13] | [14] | [16]
inactive and 38.9 µM (active): [1]

NC12CC3CC(CC(C3)C1)C2
inactive: [1] | [2] | [3] | [4] | [5] | [6] | [7] | [9] | [10] | [11] | [12] | [13] | [15] | [16]

COC(=O)/C=C/c1ccccc1
inactive: [1] | [2] | [3] | [4] | [5] | [6] | [7] | [9] | [10] | [11] | [12] | [13]

CC(C)(C)NC(=O)[C@@H]1CN(Cc2cccnc2)CCN1C[C@@H](O)C[C@@H](Cc1ccccc1)C(=O)N[C@H]1c2ccccc2C[C@H]1O
inactive: [1] | [2] | [3] | [4] | [5] | [6] | [7] | [8] | [9] | [10] | [12] | [16]

Cc1cccc(O)c1C
inactive: [1] | [2] | [3] | [4] | [5] | [6] | [7] | [9] | [10] | [11] | [12] | [13] | [14] | [16]

COC(=O)[C@H]1[C@H]2C[C@@H]3c4[nH]c5cc(OC)ccc5c4CCN3C[C@H]2C[C@@H](OC(=O)c2cc(OC)c(OC)c(OC)c2)[C@@H]1OC
inactive and 31.8 µM (active): [2]
active: [7] 30.6 µM and 28.1 µM | [17] 21.1 µM | [16] 22.3 µM
inactive: [1] | [3] | [4] | [5] | [6] | [8] | [9] | [11] | [12] | [18] | [19]

CC(=O)OCCOCCOCCOC(C)=O
inactive and 12.3 µM (active): [10]
inactive: [1] | [3] | [4] | [5] | [6] | [7] | [9] | [12] | [13] | [16]

NC(N)=Nc1nc(CSCC/C(N)=N/S(N)(=O)=O)cs1
inactive: [1] | [2] | [3] | [4] | [5] | [6] | [7] | [9] | [10] | [11] | [12] | [13] | [17] | [18] | [20] | [15] | [19] | [16]

Cc1cccc([N+](=O)[O-])c1C(=O)O
inactive: [1] | [2] | [3] | [4] | [5] | [6] | [7] | [9] | [10] | [12] | [13] | [14] | [16]

CCC(C)(C)C(=O)O[C@H]1C[C@@H](C)C=C2C=C[C@H](C)[C@H](CC[C@@H]3C[C@@H](O)CC(=O)O3)[C@H]21
inactive: [1] | [2] | [3] | [4] | [5] | [9] | [12] | [16]
active: [6] 9.44 µM | [7] 3.86 µM and 841 nM

Cc1ccc(-c2cc(C(F)(F)F)nn2-c2ccc(S(N)(=O)=O)cc2)cc1
inactive: [1] | [3] | [4] | [5] | [18] | [20] | [15] | [19]
60.9 µM (active) and inactive: [12]
active: [6] 60.9 µM and 54.5 µM | [8] 48.8 µM and 54.9 µM | [13] 43.1 µM and 27.3 µM and 29.8 µM
